Test results reported in PubChem BioAssay (Tox21).
Several values for one entry are separate records, joined by “and”; a condition that tells them apart may be missing. Equal values may be shown once. Results filed as inconclusive are left out. Activity calls are given as the source filed them. Unless noted, calls come from the whole dose curve; as a rule, active = well fitted curve in the direction sought with a large enough effect in the repeat runs; inconclusive = weak or mixed curves; inactive = no such curve, though single readings can be large; an effect the other way counts as inactive or inconclusive.

Assays:
[1] = qHTS assay to identify small molecule agonists of the hypoxia (HIF-1) signaling pathway - cell viability counter screen (AID 1224844; calls by dose curve; note: nearly all actives have a fitted effect of over 50% in size; note: potency is the fitted concentration of half-maximal effect)
Procedure, shortened: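 HRE-bla ME-180 cells, 2,000/well in 0.5% dialyzed FBS medium, treated 17 h at 37C with compounds. Viability read in the same wells as the bla reporter, by CellTiter-Glo luminescence after 30 min at room temperature.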

[2] = qHTS assay to identify small molecule agonists of H2AX - cell viability counter screen (AID 1224847; calls by dose curve; note: nearly all actives have a fitted effect of over 30% in size; note: potency is the fitted concentration of half-maximal effect)
Procedure, shortened: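 Cytotoxicity counter screen in wild-type CHO-K1 cells: a 3 hr compound treatment at 37C across 15 concentrations, followed by CellTiter-Glo luminescence to gauge viable cells.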

[3] = qHTS RealTime-Glo MT Cell Viability Assay in HepG2 cells - 24 hour (AID 1224867); note: nearly all actives have a fitted effect of over 50% in size; note: potency is the fitted concentration of half-maximal effect
Procedure, shortened: (§1)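 Cell number in HepG2 cultures estimated from NanoLuc luminescence generated by metabolic reduction of a prosubstrate by living cells. The homogeneous, nonlytic format allowed repeated reads at 0, 8, 16, 24, 32 and 40 h of compound exposure.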

[4] = qHTS RealTime-Glo MT Cell Viability Assay in HEK293 cells - 32 hour (AID 1224868); note: nearly all actives have a fitted effect of over 50% in size; note: potency is the fitted concentration of half-maximal effect
Procedure, shortened: (§2)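 Homogeneous bioluminescent viability format in HEK293 cells (600 cells/well). Following 5 h at 37 C/5% CO2, 23 nL compound was pintooled; the signal was measured repeatedly during 40 h incubation.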

[5] = A CellTox Green Cytotoxicity Assay to monitor cytotoxicity in HEK293 cells - 0 hour (AID 1224869); note: % is set by controls: 0 for no effect and ±100 for the full control effect; nearly all actives have a fitted effect of over 50% in size
Procedure, shortened: (§3)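 HEK293 cells, 600/well, were preincubated 5 hours and then exposed to compounds at 37 C for up to 40 hours. A cell-impermeant cyanine dye staining dead-cell DNA was read by fluorescence at 0, 8, 16, 24, 32 and 40 h time points.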

[6] = qHTS RealTime-Glo MT Cell Viability Assay in HepG2 cells - 40 hour (AID 1224870); note: nearly all actives have a fitted effect of over 50% in size; note: potency is the fitted concentration of half-maximal effect
Procedure, shortened: (§4)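 Real-time viability: cells seeded at 600 per well together with NanoLuc and cell-permeant prosubstrate, compounds added after 5 h incubation. Luminescence tracked at 0, 8, 16, 24, 32 and 40 h of exposure.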

[7] = A CellTox Green Cytotoxicity Assay to monitor cytotoxicity in HEK293 cells - 40 hour (AID 1224871); note: nearly all actives have a fitted effect of over 45% in size; note: potency is the fitted concentration of half-maximal effect
Procedure, shortened: as §3

[8] = qHTS RealTime-Glo MT Cell Viability Assay in HEK293 cells - 16 hour (AID 1224872); note: nearly all actives have a fitted effect of over 50% in size; note: potency is the fitted concentration of half-maximal effect
Procedure, shortened: as §2

[9] = qHTS RealTime-Glo MT Cell Viability Assay in HepG2 cells - 8 hour (AID 1224873); note: nearly all actives have a fitted effect of over 55% in size; note: potency is the fitted concentration of half-maximal effect
Procedure, shortened: as §4

[10] = qHTS RealTime-Glo MT Cell Viability Assay in HEK293 cells - 40 hour (AID 1224874); settings: RealTime-Glo luminescence; max response: hits give low values; note: nearly all actives have a fitted effect of over 50% in size; note: potency is the fitted concentration of half-maximal effect; for max response: % is set by controls: 0 for no effect and ±100 for the full control effect
Procedure, shortened: (§5)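 600 cells/well were plated with the nonlytic NanoLuc/prosubstrate reagent, pre-incubated 5 h, then given 23 nL of compound in DMSO. Incubation at 37 C for 40 h, with luminescence from viable-cell-reduced substrate read repeatedly from 0 h.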

[11] = A CellTox Green Cytotoxicity Assay to monitor cytotoxicity in HEK293 cells - 24 hour (AID 1224875); note: nearly all actives have a fitted effect of over 45% in size; note: potency is the fitted concentration of half-maximal effect; for activity change: % is set by controls: 0 for no effect and ±100 for the full control effect
Procedure, shortened: as §3

[12] = A CellTox Green Cytotoxicity Assay to monitor cytotoxicity in HepG2 cells - 16 hour (AID 1224876); note: nearly all actives have a fitted effect of over 45% in size; note: potency is the fitted concentration of half-maximal effect
Procedure, shortened: (§6)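 HepG2 cells, 600/well, preincubated 5 h with CellTox Green dye, then exposed to Tox21 compounds in DMSO at 37 C for up to 40 h. Dead-cell DNA fluorescence read at the indicated time point.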

[13] = qHTS RealTime-Glo MT Cell Viability Assay in HepG2 cells - 32 hour (AID 1224877); note: nearly all actives have a fitted effect of over 55% in size; note: potency is the fitted concentration of half-maximal effect
Procedure, shortened: as §1

[14] = A CellTox Green Cytotoxicity Assay to monitor cytotoxicity in HepG2 cells - 24 hour (AID 1224878); note: nearly all actives have a fitted effect of over 45% in size; note: potency is the fitted concentration of half-maximal effect; for Cytotoxicity: % is set by controls: 0 for no effect and ±100 for the full control effect
Procedure, shortened: as §6

[15] = A CellTox Green Cytotoxicity Assay to monitor cytotoxicity in HepG2 cells - 40 hour (AID 1224879); note: nearly all actives have a fitted effect of over 40% in size; note: potency is the fitted concentration of half-maximal effect
Procedure, shortened: as §6

[16] = qHTS RealTime-Glo MT Cell Viability Assay in HEK293 cells - 0 hour (AID 1224880)
Procedure, shortened: as §5

[17] = qHTS assay to identify small molecule agonists of H2AX (AID 1224845; active = well fitted activation curve with a large enough effect in the signal ratio in the repeat runs, not every such curve was filed as active; the % refers to the signal ratio; note: potency is the fitted concentration of half-maximal effect)
Procedure, shortened: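 Phospho-H2AX Ser139 measured by HTRF (ex 320 nm; em 665 and 620 nm) after 24 hr antibody incubation. Compounds, 15 concentrations, 0.76% DMSO, were applied to CHO-K1 cells for 3hr at 37C before lysis.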

[18] = qHTS assay to identify small molecule agonists of the hypoxia (HIF-1) signaling pathway (AID 1224846; active = well fitted activation curve with a large enough effect in the signal ratio in the repeat runs, not every such curve was filed as active; the % refers to the signal ratio; note: % is set by controls: 0 for no effect and ±100 for the full control effect)
Procedure, shortened: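 HRE-bla ME-180 beta-lactamase reporter cells in medium with 0.5% dialyzed FBS, pre-incubated 5 h then exposed to compounds 17 h at 37C, 5% CO2; reporter induction read with CCF4-AM FRET substrate.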

[19] = qHTS assay to identify small molecule antagonists of the estrogen related receptor (ERR) signaling pathway from Tox21 library (AID 1224848)
Procedure, shortened: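 Reading was by luminescence 30 min after ONE-Glo addition. Before that, ERR cells at 2,000 per well had rested 6 h at 37 C/5% CO2 and then received pin-tooled compounds in DMSO for 18 h at 37 C.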

[20] = qHTS assay to identify small molecule agonists of the estrogen related receptor (ERR) signaling pathway from Tox21 library (AID 1224849; calls by dose curve; note: % is set by controls: 0 for no effect and ±100 for the full control effect; nearly all actives have a fitted effect of over 15% in size); settings: ERR reporter cell line, ONE-Glo luciferase, 18 h; at 92.4 µM (top of the series) unless noted
Procedure, shortened: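 ERR reporter cells (NTP line) pre-incubated 6 hours at 37 C, then exposed to compounds for 18 hours at 37 C. ONE-Glo luciferase luminescence was read after 30 minutes at room temperature.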

CN(C)C(=S)SSC(=S)N(C)C
active: Potency [1] 171 nM and 347 nM | Potency [2] 49.8 µM and 89.8 µM and 49.2 µM | Potency [3] 54.2 µM and 436 nM and 379 nM | Potency [4] 242 nM and 245 nM | Potency [6] 54.2 µM and 219 nM and 169 nM | Potency [7] 216 nM and 195 nM and 239 nM | Potency [8] 384 nM and 692 nM | Potency [9] 48.3 µM and 24.5 µM and 3.01 µM | Potency [10] 216 nM and 219 nM and 9.52 µM | Potency [11] 27.2 µM and 27.5 µM | Potency [12] 21.9 µM | Potency [13] 54.2 µM and 245 nM and 169 nM | Potency [14] 436 nM and 21.3 µM | Potency [15] 216 nM and 275 nM and 134 nM
inactive: Potency [5] | Potency [16]

C1=CCC=C1
inactive: Potency [1] | Potency [5] | Potency [6] | Potency [7] | Potency [8] | Potency [9] | Potency [11] | Potency [12] | Potency [14] | Potency [15] | Potency [16]

Nc1ccccc1-c1ccccc1
active: Potency [19] 27.1 µM
inactive: Potency [17] | Potency [18] | Potency [2] | activity change, positive = activation [20] -40.4% | Potency [3] | Potency [4] | Potency [5] | Potency [6] | Potency [8] | Potency [9] | max response [10] -12.7% | Potency [12] | Potency [13] | Potency [14] | Potency [15]

C=C(C)C(=O)[O][Sn]([CH2]CCC)([CH2]CCC)[CH2]CCC
inactive: activity change, positive = activation [20] -73.3% | Potency [5]
active: Potency [1] 0.692 µM | Potency [3] 0.436 µM | Potency [4] 275 nM | Potency [6] 0.195 µM | Potency [7] 0.436 µM | Potency [8] 389 nM | Potency [9] 0.616 µM | Potency [10] 245 nM | Potency [11] 2.19 µM | Potency [12] 0.49 µM | Potency [13] 0.245 µM | Potency [15] 0.389 µM

O=C(N[C@@H]1N=C(c2ccccc2F)c2cccc3c2N(CC3)C1=O)c1cc2ccccc2[nH]1
active: Potency [7] 6.01 µM | Potency [11] 5.35 µM | Potency [12] 21.3 µM | Potency [14] 21.3 µM | Potency [15] 9.52 µM
inactive: Potency [1] | Potency [2] | Potency [4] | Potency [8] | max response [10] -2.71% | Potency [16]

O=C1C2(Cl)C3(Cl)C4(Cl)C(Cl)(Cl)C5(Cl)C3(Cl)C1(Cl)C5(Cl)C24Cl (stereo not drawn)
active: Potency [1] 21.5 µM | Potency [2] 49.6 µM and 96.5 µM | Potency [3] 42.9 µM and 46.9 µM | Potency [4] 19.2 µM and 41.8 µM | Potency [6] 54 µM and 46.9 µM | Potency [7] 42.9 µM and 52.6 µM | Potency [8] 21.5 µM and 41.8 µM | Potency [9] 42.9 µM and 46.9 µM | Potency [10] 13.6 µM and 37.3 µM | Potency [11] 38.3 µM and 52.6 µM | Potency [12] 24.1 µM and 41.8 µM | Potency [13] 48.2 µM and 46.9 µM | Potency [14] 48.2 µM and 41.8 µM | Potency [15] 21.5 µM and 37.3 µM
inactive: Potency [5] | Potency [16]

O.O.O.O=C([O-])[C@H]([O-])[C@@H]([O-])C(=O)[O-].O=C([O-])[C@H]([O-])[C@@H]([O-])C(=O)[O-].[K+].[K+].[Sb+3].[Sb+3]
active: Potency [17] 114 µM
inactive: Potency [2] | Potency [5] | Potency [6] | Potency [11] | Potency [14] | Potency [16]

CN1CCc2cc(Cl)c(O)cc2[C@H]2c3ccccc3CC[C@@H]21
inactive: Potency [17] | Potency [18] | Potency [2] | Potency [3] | Potency [5] | Potency [6] | Potency [7] | Potency [9] | Potency [11] | Potency [12] | Potency [13] | Potency [14] | Potency [15] | Potency [16]

CC(C)c1c(CN(C)C(C)Cc2ccccc2)n(C)n(-c2ccccc2)c1=O (stereo not drawn)
inactive: Potency [17] | Potency [18] | Potency [2] | Potency [3] | Potency [5] | Potency [6] | Potency [7] | Potency [9] | Potency [11] | Potency [12] | Potency [13] | Potency [14] | Potency [15] | Potency [16]

CCCCC/C=C\C/C=C\C/C=C\C/C=C\CCCC(=O)NCC(=O)O
inactive: Potency [1] | Potency [3] | Potency [4] | Potency [5] | Potency [6] | Potency [7] | Potency [8] | Potency [9] | max response [10] -10.5% | Potency [11] | Potency [13] | Potency [14] | Potency [15]

Fc1ccc(C(OCCN2CCN(CCCc3ccccc3)CC2)c2ccc(F)cc2)cc1
active: Potency [1] 16.9 µM | Potency [2] 55.2 µM | Potency [3] 23.9 µM | Potency [4] 9520 nM | Potency [6] 26.8 µM | Potency [7] 21.3 µM | Potency [8] 8490 nM | Potency [9] 23.9 µM | Potency [10] 9520 nM | Potency [11] 23.9 µM | Potency [13] 23.9 µM | Potency [14] 23.9 µM | Potency [15] 23.9 µM
inactive: activity change, positive = activation [20] -58.9% [at 42.5 µM] | Potency [5] | Potency [16]

CCC(OC(C)=O)C(CC(C)NC)(c1ccccc1)c1ccccc1 (stereo not drawn)
inactive: Potency [17] | Potency [18] | Potency [5]
active: Potency [2] 128 µM | Potency [19] 69.2 µM | Potency [3] 62.2 µM | Potency [4] 55400 nM | Potency [6] 62.2 µM | Potency [7] 62.2 µM | Potency [8] 49400 nM | Potency [10] 49400 nM | Potency [12] 62.2 µM | Potency [13] 62.2 µM | Potency [14] 55.4 µM | Potency [15] 55.4 µM

CC(=O)[O][Sn]([c]1ccccc1)([c]1ccccc1)[c]1ccccc1
active: Potency [17] 0.101 µM | Potency [2] 0.142 µM | Potency [4] 38.9 nM | Potency [7] 0.219 µM | Potency [8] 49 nM | Potency [9] 11 µM | Potency [10] 34.7 nM | Potency [11] 0.245 µM
inactive: Potency [5] | Potency [16]
